Measles inh = inhibitors of measles virus growth in cells, primary screen, measles RdRp inhibitor project, cell-based, single point, HTS | z-score (concentration not given with the values) | AID 745, 2007 | infected Vero cells, GFP fluorescence, 64 h; active compounds read low | hit rate 0.1% among 33,000; in the data active means z-score below about -3
Numbers without * were called inactive. Shown is part of a subset that was picked to be rich in hits.

SMILES | Measles inh
Cn1cc(Br)cc(Br)c1=O | 0.19
C=C(C)c1cccc(C(C)(C)NC(=O)N2CCN(c3ccccc3F)CC2)c1 | 0.18
COc1ccc(CNC(=O)c2ccc3c(=O)n(-c4cc(OC)ccc4OC)c(=S)[nH]c3c2)cc1 | 0.3
CCOC(=O)c1sc2nc(SCC#N)n(CCc3ccccc3)c(=O)c2c1C | 1.5
Cc1cccc(C(=O)Nc2sc3c(c2C(=O)Nc2ccccc2Cl)CCCC3)c1 | -4.4*
Cc1cc(C)c(NC(=O)c2cc(S(=O)(=O)N3CC(C)CC(C)C3)ccc2F)c(C)c1 (stereo not drawn) | -0.55
CCOc1ccc2nc(NC(=O)C3CCN(S(=O)(=O)c4cccnc4)CC3)sc2c1 | 0.9
COc1cc(NC(=O)C(=O)c2ccccc2NC(C)=O)cc(OC)c1OC | -0.6
Cc1cc(C)cc(Nc2ncnc3c2cnn3-c2ccccc2)c1 | -0.32
COc1cc(C(=O)NCc2ccccn2)c([N+](=O)[O-])cc1OC | -0.19
O=C(Nc1ccc2nn(-c3cccc(Cl)c3)nc2c1)c1cccc2ccccc12 | 0.64
CCCCCCCSc1nnc2nc(C)cc(C)n12 | -3.1*
Cc1ccc(NC(=O)C(=O)NCc2ccncc2)cc1C | -0.31
COc1ccc(C(=O)Nc2c3c(nn2-c2ccc(C)cc2C)CS(=O)(=O)C3)cc1OC | -0.34
O=c1[nH]c2ccc(Cl)cc2c(-c2ccccc2)c1SCCO | -0.29
COCCCNC(=O)c1ccc2c(=O)n(CCOC)c(=O)[nH]c2c1 | 0.63
Cc1cc(C)nc(NS(=O)(=O)c2ccc(Br)cc2)n1 | -3.1*

Source: PubChem
